12 molecules from PubChem BioAssay (EPA / NIEHS) can be followed below.

Holding throughout (settings): primary human HUVEC with PBMC; actives raise or lower the signal
Assay [1] in a line: BSK_LPS_PGE2: BioMAP Diversity Plus: LPS Assay for Prostaglandin E2 (PGE2) Biomarker Activity (AID 2283082).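 On AC50: secreted prostaglandin E2 measured by ELISA in LPS-stimulated co-culture.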 Put shortly:
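PGE2 release measured by ELISA in an LPS-activated co-culture of human umbilical vein endothelial cells and peripheral blood mononuclear cells, read at 24 h post-dosing. DMSO served as baseline for bidirectional curve fitting.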

Read-out in assay [2]: Macrophage colony-stimulating factor (MCSF), CSF1 (gene 1435)
Kind of assay: BSK_LPS_MCSF: BioMAP Diversity Plus: LPS Assay for Macrophage colony-stimulating factor (MCSF) Biomarker Activity (AID 2283083). Put shortly: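 Bidirectional fit versus DMSO of ELISA-measured M-CSF in co-cultured human umbilical vein endothelial cells and PBMC, sampled 24 h after dosing.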

Read-out in assay [3]: Tissue Factor, F3 (gene 2152)
As to the kind of experiment: BSK_LPS_TissueFactor: BioMAP Diversity Plus: LPS Assay for Tissue Factor Biomarker Activity (AID 2283084). Put shortly:
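Read-out: CD142 ELISA, 24 h. System: LPS-driven human endothelial/PBMC co-culture. Analysis: up- or down-signal fitted against DMSO.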

Read-out in assay [4]: Tumor necrosis factor (Homo sapiens) (UniProt P01375)
As to the kind of experiment: BSK_LPS_TNFa: BioMAP Diversity Plus: LPS Assay for Tumour Necrosis Factor alpha (TNFa) Biomarker Activity (AID 2283085).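 On AC50: TNFa protein level quantified by ELISA in the co-culture.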 A digest of the protocol:
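TNFa was quantified by ELISA in LPS-activated co-cultures of human endothelial cells and PBMC, 24 h post-dosing. Both increases and decreases versus DMSO were fitted.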

Read-out in assay [5]: Vascular cell adhesion molecule 1 (VCAM1), VCAM1 (gene 7412)
Kind of assay: BSK_LPS_VCAM1: BioMAP Diversity Plus: LPS Assay for Vascular cell adhesion molecule 1 (VCAM1) Biomarker Activity (AID 2283086). A digest of the protocol: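 VCAM-1 quantified by ELISA in an LPS-activated co-culture of human endothelial cells and peripheral blood mononuclear cells, read 24 h post-treatment. Fitted in both directions versus DMSO; parallel SRB staining flags overt cytotoxicity.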

Read-out in assay [6]: CD38, CD38 (gene 952)
Kind of assay: BSK_SAg_CD38: BioMAP Diversity Plus: SAg Assay for CD38 Biomarker Activity (AID 2283087). Put shortly: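 CD38 quantified by ELISA (fluorescence) in a superantigen-activated endothelial cell–PBMC co-culture at 24 h post-dose. Activity fitted in both directions relative to DMSO; parallel SRB and Alamar Blue cytotoxicity read-outs.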

Read-out in assay [7]: CD40, CD40 (gene 958)
As to the kind of experiment: BSK_SAg_CD40: BioMAP Diversity Plus: SAg Assay for CD40 Biomarker Activity (AID 2283088). A digest of the protocol:
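Endpoint derived by fitting increases or decreases versus DMSO controls. CD40 is detected by fluorescence ELISA in a human vascular co-culture of endothelium and PBMC at 24 h.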

Read-out in assay [8]: CD69, CD69 (gene 969)
Kind of assay: BSK_SAg_CD69: BioMAP Diversity Plus: SAg Assay for CD69 Biomarker Activity (AID 2283089).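 On AC50: cell surface CD69 protein quantified by ELISA with fluorescence detection.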 Put shortly: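 HUVEC co-cultured with PBMC were dosed with chemical, and CD69 was measured by ELISA with fluorescence read-out 24 h later. Bidirectional curve fitting used DMSO as negative control and activity baseline.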

Read-out in assay [9]: Monocyte Chemoattractant Protein-1 (MCP1), CCL2 (gene 6347)
As to the kind of experiment: BSK_SAg_MCP1: BioMAP Diversity Plus: SAg Assay for Monocyte Chemoattractant Protein-1 (MCP1) Biomarker Activity (AID 2283090). A digest of the protocol: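 Values derive from bidirectional fitting of ELISA-measured MCP1 against DMSO controls. Readings were taken 24 h after dosing human vascular endothelial cells co-cultured with peripheral blood mononuclear cells under superantigen stimulation.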

Read-out in assay [10]: E-selectin (Homo sapiens) (UniProt P16581)
As to the kind of experiment: BSK_SAg_Eselectin: BioMAP Diversity Plus: SAg Assay for Eselectin Biomarker Activity (AID 2283091). A digest of the protocol:
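Endpoint values derive from bidirectional fitting relative to DMSO, using ELISA-measured E-selectin in a human vascular co-culture (umbilical vein endothelium plus PBMC) sampled 24 h after dosing.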

Values joined by “and” are separate entries in the source; they are usually repeats but may differ in a detail not shown here. Identical values can stand only once. A structure can be active in one record and inactive in another. Active and inactive are the calls of the source. How the source made its calls: active means hit-call score of the fitted dose curve at least 0.9, where 1 is the maximum; inactive means score below 0.9.

Tumor necrosis factor (Homo sapiens), sequence (P01375 whole entry, looked up): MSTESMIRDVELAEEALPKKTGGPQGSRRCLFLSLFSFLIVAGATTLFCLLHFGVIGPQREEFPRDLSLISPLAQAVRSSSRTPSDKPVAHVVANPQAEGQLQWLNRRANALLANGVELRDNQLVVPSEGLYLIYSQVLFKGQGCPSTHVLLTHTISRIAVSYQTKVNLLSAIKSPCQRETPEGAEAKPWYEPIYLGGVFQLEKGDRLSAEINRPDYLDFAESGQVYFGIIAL
E-selectin (Homo sapiens), sequence (P16581 whole entry, looked up): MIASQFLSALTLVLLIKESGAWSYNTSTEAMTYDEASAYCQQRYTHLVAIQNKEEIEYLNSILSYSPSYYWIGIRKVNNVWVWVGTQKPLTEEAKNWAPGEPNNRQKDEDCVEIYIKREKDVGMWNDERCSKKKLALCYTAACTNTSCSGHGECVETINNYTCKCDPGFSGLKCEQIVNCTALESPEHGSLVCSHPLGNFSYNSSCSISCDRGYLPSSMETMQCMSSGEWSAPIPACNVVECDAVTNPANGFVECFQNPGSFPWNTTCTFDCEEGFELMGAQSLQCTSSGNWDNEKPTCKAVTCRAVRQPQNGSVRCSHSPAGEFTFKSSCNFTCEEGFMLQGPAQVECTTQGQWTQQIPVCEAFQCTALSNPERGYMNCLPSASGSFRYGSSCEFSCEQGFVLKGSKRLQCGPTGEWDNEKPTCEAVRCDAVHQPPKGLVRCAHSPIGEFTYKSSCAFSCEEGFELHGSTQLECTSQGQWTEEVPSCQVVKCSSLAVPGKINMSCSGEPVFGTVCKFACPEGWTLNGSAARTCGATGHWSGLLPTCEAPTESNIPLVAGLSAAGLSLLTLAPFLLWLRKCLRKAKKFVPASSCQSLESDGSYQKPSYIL

With `O=C(O)CCCOc1ccc(Cl)cc1Cl`, in assay [1], the half-maximal activity concentration (AC50) is 15.2 µM (active). Moreover, the result in assay [2], in assay [3], in [4], in assay [5], in assay [6] and in assay [7] was inactive. The result in [8], in assay [9] and in assay [10] was inactive.

Regarding `COC(=O)c1ccccc1CS(=O)(=O)NC(=O)Nc1nc(OC)cc(OC)n1`, the result in assay [1], in assay [2], in assay [3], in assay [4], in [5] and in assay [6] was inactive. Moreover, the outcome in assay [7], in assay [9] and in assay [10] was inactive. Further, the AC50 in assay [8] was 5.03 µM (active).

On to `O=C1c2ccccc2C(=O)N1SC(Cl)(Cl)Cl`, for which the result in assay [1], in assay [2], in assay [3], in assay [5], in assay [6] and in assay [7] was inactive. In addition, the result in assay [8], in assay [9] and in assay [10] was inactive. Also, the concentration at half-maximal activity (AC50) in assay [4] was 32 µM (active).

As to `O=C(NC(=O)c1c(F)cccc1F)Nc1ccc(OC(F)(F)C(F)OC(F)(F)F)c(Cl)c1` (configuration not stated), the outcome in assay [1], in assay [2], in assay [3], in assay [4], in assay [5] and in [7] was inactive. The result in [8] was inactive. In addition, the AC50 in assay [6] was 16.3 µM (active); in assay [9] it was 32.2 µM (active); in assay [10], 9.18 µM (active).

For `O=S(=O)(O)C(F)(F)C(F)(F)C(F)(F)C(F)(F)C(F)(F)C(F)(F)C(F)(F)C(F)(F)F`, the result in [1], in [2], in assay [3], in assay [4], in [5] and in assay [6] was inactive. The outcome in assay [7], in assay [8], in assay [9] and in [10] was inactive. Also, the AC50 in assay [4] was 15 µM (active); in assay [7], 20 µM (active); in assay [10] it was 20 µM (active).

On to `CC(C)(C)C(O)C(Oc1ccc(Cl)cc1)n1cncn1` (configuration not stated), for which the concentration at half-maximal activity (AC50) in assay [1] was 3.1 µM (active); in assay [2], 20 µM (active); in [6], 4.99 µM (active); in assay [7] it was 8.99 µM (active); in assay [10], 12.9 µM (active). Moreover, the outcome in assay [1], in assay [2], in [3], in assay [4], in [5] and in assay [6] was inactive. Further, the result in assay [7], in assay [8], in [9] and in assay [10] was inactive.

Consider `CCCN(CCC)c1c([N+](=O)[O-])cc(C(F)(F)F)cc1[N+](=O)[O-]`, for which the result in assay [1], in assay [3], in [4] and in [9] was inactive. The AC50 in assay [2] was 20 µM (active); in [5], 29.3 µM (active); in assay [6] it was 15.2 µM (active); in [7] it was 29.5 µM (active); in [8], 30.2 µM (active); in assay [10], 15.4 µM (active).

Turning to `N#Cc1c(Cl)c(Cl)c(Cl)c(C#N)c1Cl`, the concentration at half-maximal activity (AC50) in assay [1] is 0.148 µM (active); in [2], 0.924 µM (active); in assay [3], 0.332 µM (active); in [4], 0.134 µM (active); in assay [5] it was 0.773 µM (active); in assay [6], 0.953 µM (active). Also, the AC50 in [7] is 0.459 µM (active); in assay [8], 1.35 µM (active); in assay [9], 1.68 µM (active); in assay [10], 0.959 µM (active).

Regarding `O=C(O)C(F)(F)C(F)(F)C(F)(F)C(F)(F)C(F)(F)C(F)(F)C(F)(F)F`, the AC50 in assay [1] was 35.5 µM (active) and 27.5 µM (active); in assay [4], 9.76 µM (active). Besides, the outcome in assay [1], in assay [2], in assay [3], in [4], in [5] and in [6] was inactive. Further, the outcome in [7], in assay [8], in assay [9] and in [10] was inactive.

In the case of `ClC1C(Cl)C(Cl)C(Cl)C(Cl)C1Cl` (configuration not stated), the outcome in [1], in assay [2], in assay [3], in assay [4], in [5] and in [6] was inactive. In addition, the outcome in assay [7], in [8], in assay [9] and in [10] was inactive. The AC50 is 13.3 µM (active) in [4] and 31.3 µM (active) in assay [5].

`O=S1OCC2C(CO1)C1(Cl)C(Cl)=C(Cl)C2(Cl)C1(Cl)Cl` (configuration not stated): the outcome in assay [1] was inactive. Also, the half-maximal activity concentration (AC50) in assay [2] was 30.2 µM (active); in [3], 31.2 µM (active); in [4], 32.2 µM (active); in assay [5], 18.3 µM (active); in assay [6], 28.3 µM (active); in assay [7], 16.3 µM (active). Besides, the concentration at half-maximal activity (AC50) in assay [8] is 26.9 µM (active); in assay [9] it was 35.5 µM (active); in [10], 36.7 µM (active).

Regarding `CCC(C)(NC(=O)c1cc(Cl)c(C)c(Cl)c1)C(=O)CCl` (configuration not stated), the outcome in assay [1] was inactive. The AC50 in [2] is 13 µM (active); in [3] it was 5.21 µM (active); in assay [4], 12.3 µM (active); in [5] it was 8.9 µM (active); in assay [6], 6.39 µM (active); in assay [7], 7.22 µM (active). Besides, the AC50 was 14.3 µM (active) in assay [8], 10.3 µM (active) in assay [9] and 7.45 µM (active) in assay [10].
